Rows were chosen to be rich in hits. Some 10% of all compounds tested hit in one or more screens of this group.
GPT2 inh: inhibitors of human GPT2 alanine aminotransferase; Q8TD30; Recombinant GPT2, coupled pyruvate oxidase/HRP Amplex Red fluorescence; Potency, µM (highest dose often 57.7 µM), usual class: inhibitors; actives 0.25% (n = 100,000); also: nearly all actives have a fitted effect of over 60% in size
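Recombinant GPT2 (10ng/uL) with 250uM a-KG and 2mM L-alanine, 30 min at room temperature, in HEPES pH 7.5 buffer. Pyruvate detected by pyruvate oxidase/HRP/Amplex Red fluorescence after 30 min in the dark; AOA (50uM) as positive control.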
HEK293 tox: HEK 293 cell cytotoxicity; actives 6.6% (n = 94,000); HEK 293 viability, ATP luminescence (CellTiter-Glo), 48-72 h; Potency, µM (top dose mostly 115 µM), most hits filed as inhibitors; AID 1345083; also: nearly all actives have a fitted effect of over 60% in size
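250 HEK 293 cells/well; compound by pintool; incubated 48 or 72 hr at 37 degree Celsius; CellTiter-Glo added, 10 min RT, luminescence imaged.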
3T3 cytotox: kills NIH 3T3 cells | NIH 3T3 viability, CellTiter-Glo ATP luminescence, 48-72 h | Potency, µM (highest dose often 96.7 µM), most hits filed as inhibitors | actives 4.3% (n = 94,000) | AID 1345082; also: nearly all actives have a fitted effect of over 55% in size
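First NIH 3T3 cells are plated at 400 cells/well; next compound is pinned in; then plates incubate 48 or 72 hr at 37 °C; finally CellTiter-Glo is added and luminescence read after 10 min.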
Luciferase inh: blocks purified firefly luciferase enzyme activity. P08659. purified P. pyralis luciferase, luminescence, biochemical. actives 2.5% (n = 76,000). Potency, µM (top dose mostly 115 µM), usual class: inhibitors; also: nearly all actives have a fitted effect of over 65% in size
Target sequence (P08659 whole entry, looked up): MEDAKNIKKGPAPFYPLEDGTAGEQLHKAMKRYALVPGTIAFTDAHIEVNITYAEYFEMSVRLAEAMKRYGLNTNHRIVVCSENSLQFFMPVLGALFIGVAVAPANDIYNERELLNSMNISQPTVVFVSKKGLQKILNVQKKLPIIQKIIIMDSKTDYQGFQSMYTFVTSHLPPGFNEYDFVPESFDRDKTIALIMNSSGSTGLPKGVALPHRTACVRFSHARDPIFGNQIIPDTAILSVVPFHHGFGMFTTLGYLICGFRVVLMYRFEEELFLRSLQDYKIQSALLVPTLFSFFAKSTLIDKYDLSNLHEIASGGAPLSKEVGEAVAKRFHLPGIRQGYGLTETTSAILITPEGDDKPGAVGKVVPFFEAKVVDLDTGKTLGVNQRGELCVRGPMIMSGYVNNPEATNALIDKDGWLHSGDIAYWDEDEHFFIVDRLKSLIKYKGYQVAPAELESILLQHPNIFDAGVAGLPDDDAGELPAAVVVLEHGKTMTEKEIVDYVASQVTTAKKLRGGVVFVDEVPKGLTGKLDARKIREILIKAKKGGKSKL
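Cell-free enzyme assay, 10nM P. pyralis luciferase, luciferin and ATP each at 10uM. Inhibition profiled over a 6-point titration, read as luminescence.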
NPR1 antag: human Npr1 receptor antagonism; AID 1347048; actives 1.6% (n = 76,000); Potency, µM (top dose mostly 46.3 µM), actives largely listed as inhibitors; P16066; HEK293 hNpr1 GloSensor cGMP, ANP-stimulated luminescence; calls by dose curve; also: nearly all actives have a fitted effect of over 60% in size
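Compound pre-incubated 30 min at room temperature on GloSensor-loaded HEK293 cells stably carrying hNpr1 and the pGS-40F cGMP biosensor. Stimulation uses hNppA at 0.1 nM final; luminescence is taken at baseline and 20 min post-agonist.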
A number is an active result; 0 = inactive; ? = inconclusive; - = no result given. Unless noted, calls follow the shape of the dose curve; as a rule, active = well fitted curve in the direction sought with a large enough effect; inconclusive = small, poorly fitted or top-dose-only effect, or another doubt; inactive = no such curve, though single readings can be large; an effect the other way counts as inactive or inconclusive.

SMILES	GPT2 inh	HEK293 tox	3T3 cytotox	Luciferase inh	NPR1 antag
COc1cccc(C(=O)N2CCC(C(NC(=O)c3ccccc3)C(=O)NCc3ccco3)CC2)c1 (stereo not given)	0	?	?	0	0
Cc1ccc(C2(C(=O)N[C@@H]3COCC[C@@H]3OCc3ccccc3)CC2)cc1	0	45µM	?	0	0
CC(c1cccs1)N(C)C(=O)c1cccc(Cl)c1 (stereo not given)	0	100µM	0	0	0
CCCCCNC(=O)c1ccc(-c2ccc(OC)nn2)cc1	-	0	0	-	-
COc1ccc2[nH]c(C[C@@H]3C[C@@H](C(C)C)[C@H](CNCc4cccnc4)C=C3C)nc2n1	0	63µM	89µM	0	0
Cc1cnc(C2CC2)n1C1CCN(S(=O)(=O)c2ccc(C#N)cc2)CC1	0	?	0	0	0
O=C1NC2(CCN(C(=O)c3ccccc3F)C2)Oc2ccccc21 (stereo not given)	0	0	0	0	0
CCOC(=O)C1CCCN(C(=O)C2CC(c3ccc(CC)cc3)CN(C(=O)c3ccoc3)C2)C1 (stereo not given)	0	45µM	?	0	0
O=C(C1CCCN1C(=O)Nc1ccc(Cl)cc1)N1CCC(c2nc3ccncc3[nH]2)C1 (stereo not given)	0	0	?	-	-
Cc1cnc(C2CCC2)n1CC1CCCN(C(=O)CC2CCCCC2)C1 (stereo not given)	0	?	?	-	-
O=C(NC1CCCCCC1)c1nc2sccn2c1-c1ccccc1	0	?	?	-	-
COc1ccc(NC(=O)O[C@@H]2CO[C@H]3[C@@H]2OC[C@@H]3NS(=O)(=O)c2cccc3cccnc23)cc1	0	0	0	0	0
Fc1cccc(OC2CCNC2)c1 (stereo not given)	0	0	0	0	0
CCOC(=O)[C@@H]1[C@@H](OC)C(=O)N(C(C)C)C12CCN([S+](=O)([O-])c1ccc(NC(C)=O)cc1)CC2	-	0	?	-	-
Fc1ccc(CN2CCC3(CCC3N3CCOCC3)CC2)cc1F (stereo not given)	0	0	0	-	-
CCOc1cc(-c2noc(-c3ncn4c3COC(c3ccc(F)cc3)C4)n2)ccc1OC (stereo not given)	0	22µM	25µM	0	0
Cn1ccc2c(C(=O)NCc3cccnc3)nc(-c3ccc(F)cc3)cc21	0	100µM	?	0	0
COc1cccc(CN2CCOC3(CCN(Cc4cccc(Cl)c4)CC3)C2=O)c1	0	79µM	?	0	0
O=C(C[C@@H]1CCNC[C@@H]1Cc1cc(CC2CCCCC2)on1)N1CCC(Cc2ccccc2)CC1	0	?	25µM	0	0
COCCOC(=O)C1=C(C)N=C2SC=C(CC(=O)NCc3ccco3)N2C1c1ccccc1OC (stereo not given)	0	0	0	0	0
CC1(C(=O)N2CCC(c3ccccc3)CC2)CCc2cnc(Nc3ccncc3)nc21 (stereo not given)	0	71µM	?	0	?
COCCn1ccc2c(C3=CCOCC3)nc(-c3cccc(C(N)=O)c3)cc21	?	?	25µM	0	0
c1cc(N2CCOCC2)ncc1-c1noc([C@@H]2CCCN2)n1	0	0	0	56µM	0
CC(=O)N1CCCC(COc2ccccc2C(=O)N2CCC(C)CC2)C1 (stereo not given)	0	0	0	-	-
O=C(C1CCCC1)N1CCN(c2nccc(Nc3ccccc3F)n2)CC1	0	?	22.4µM	-	-
SMILES	GPT2 inh	HEK293 tox	3T3 cytotox	Luciferase inh	NPR1 antag
O=C(NC1CCCC1)N1CCC(C(=O)N2CCC(c3nc4ncccc4[nH]3)CC2)CC1	0	0	0	-	-
Cn1nc(C(=O)N2CCC3(CC2)N=C(c2cccc(Br)c2)NO3)c2ccccc21	0	45µM	?	0	0
O=C(Nc1ccc(F)c(Cl)c1)C1=NO[C@@H]2CN(CCc3ccccc3)C[C@H]12	0	112µM	?	0	0
CC1(CCCCN2CCOCC2)COc2ccc(C(=O)NCc3ccccc3)cc2N1 (stereo not given)	0	?	0	0	0
COC(=O)N1CCCN(c2nccc(Nc3ccc(C)cc3)n2)C1	?	50µM	35µM	-	-
CCN1c2cc(C(=O)Nc3ccc(C(N)=O)cc3)ccc2C(=O)N2CCCCC21 (stereo not given)	0	?	31.6µM	0	0
CCc1nc2c(c(-c3ccc(O)cc3)n1)CN(Cc1ccccc1)CCC2	0	?	?	0	0

Screens (PubChem BioAssay)
